Reference: PubChem BioAssay (NCATS)
Inconclusive results are not listed. Where a call stands in place of a potency, no number is given. Unmarked numbers belong to inactive results. Activity calls are given as the source filed them. The call rests on the fitted dose curve; in most records, active means well fitted curve in the direction sought with a large enough effect; inconclusive means small, poorly fitted or top-dose-only effect, or another doubt; inactive means no such curve, though single readings can be large; an effect the other way counts as inactive or inconclusive.

Columns and labels:
[1] = target: Calcium and integrin-binding protein 1 (Homo sapiens) (UniProt Q99828); assay: Primary qHTS for Identification of Calcium Integrin Binding Protein 1 (CIB1) Competitor (AID 1508620);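 further: GST tagged CIB1 binding a fluorescein labelled alphaIIb integrin peptide tracer; top concentration of the series differs between compounds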
How it was run: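 Fluorescence polarization competition: GST-tagged CIB1 (1 uM final) preincubated with compound 15 min at room temperature, then FITC-labelled alphaIIb peptide (100 nM final) added. After 15 min at room temperature, polarization read at Ex 480/Em 540.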

[2] = Primary qHTS for inhibitors of nuclear receptor binding SET domain protein 2 (NSD2) in an isogenic RCH-ACV NSD2 p.E1099K mutant (9B) (AID 1645876); further: nearly all actives have a fitted effect of over 70% in size; further: potency means the concentration at half of the fitted maximal effect
[3] = Primary qHTS for inhibitors of nuclear receptor binding SET domain protein 2 (NSD2) in an RCH-ACV wild type WT cells (2C) (AID 1645877); further: nearly all actives have a fitted effect of over 70% in size; further: potency means the concentration at half of the fitted maximal effect

Calcium and integrin-binding protein 1 (Homo sapiens), sequence (Q99828 whole entry, looked up): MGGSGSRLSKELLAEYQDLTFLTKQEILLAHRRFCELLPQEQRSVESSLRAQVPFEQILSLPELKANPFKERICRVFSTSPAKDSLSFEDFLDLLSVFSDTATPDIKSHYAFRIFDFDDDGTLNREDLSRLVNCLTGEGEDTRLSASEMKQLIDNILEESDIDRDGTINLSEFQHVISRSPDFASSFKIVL

Compound: CC(C)(O)C1CC=C(C(=O)OC[C@H]2O[C@@H](Oc3cc(C(=O)O)cc(O)c3O)[C@H](O)[C@@H](O)[C@@H]2O)CC1 (some centres not stated)
- Potency [1]: inactive
- Potency [2]: inactive
- Potency [3]: inactive

Compound: CC(=O)OCC1OC(OC2COC(OC3COC(OC4C(OC5C(CO)OC(OC6CCC7(C)C(CCC8(C)C7CC=C7C9CC(C)(C)CCC9(C(=O)OC9OC(CO)C(O)C(O)C9OC9OCC(OC%10OCC(O)(CO)C%10O)C(O)C9O)C(O)CC78C)C6(C)C)C(O)C5O)OCC(O)C4O)C(O)C3O)C(O)C2O)C(OC(=O)/C=C/c2ccccc2)C(O)C1OC(C)=O (configuration not stated)
- activity change, negative = inhibition [1]: -1.97% [at 12.4 µM]
- Potency [2]: 1250 nM (active)
- Potency [3]: 1990 nM (active)

Compound: Fc1cccc(CN(C2=NCCN2)c2c(Cl)cccc2Cl)c1
- Potency [1]: inactive
- Potency [2]: inactive
- Potency [3]: inactive

Compound: COCc1c(O)c(C(=O)O)c(C)c2c1OC(=O)c1c(C)cc(O)c(CO)c1O2
- Potency [1]: inactive
- Potency [2]: inactive
- Potency [3]: inactive

Compound: C/C=C(\C)C(=O)OC[C@H]1O[C@H](O[C@H]2O[C@H](CO)[C@@H](O)[C@H](O)[C@H]2O[C@@H]2O[C@H](CO)[C@@H](O)[C@H](O)[C@H]2O)[C@H](O[C@@H]2O[C@H](CO)[C@@H](O)[C@H](O)[C@H]2O)[C@@H](O)[C@@H]1O
- Potency [1]: inactive
- Potency [2]: inactive
- Potency [3]: inactive

Compound: COc1cc(/C=C/CO[C@@H]2O[C@H](CO)[C@@H](O)[C@H](O)[C@H]2O)cc(OC)c1O[C@@H]1O[C@H](CO)[C@@H](O)[C@H](O)[C@H]1O
- Potency [1]: inactive
- Potency [2]: inactive
- Potency [3]: inactive

Compound: COc1cc(/C=C/C(=O)OC[C@H]2O[C@@H](OC3CC(C)=C(C(=O)O)C(C)(C)C3)[C@H](O)[C@@H](O)[C@@H]2O)cc(OC)c1O (some centres not stated)
- Potency [1]: inactive
- Potency [2]: inactive
- Potency [3]: inactive

Compound: NC(=O)[C@H](Cc1ccccc1)NC(=O)[C@H](CCCN=C(N)N)NC(=O)C12CC3CC(CC(C3)C1)C2
- Potency [1]: inactive
- activity change, negative = viability loss [2]: -0.15% [at 9.23 µM]
- activity change, negative = cell killing [3]: 0.0232% [at 9.23 µM]

Compound: COc1cc(C(C)=O)ccc1O[C@@H]1O[C@H](CO)[C@@H](O)[C@H](O)[C@H]1O
- Potency [1]: inactive
- Potency [2]: inactive
- Potency [3]: inactive

Compound: NC(=O)NCCCC(NC(=O)Cc1ccccc1)C(=O)O (configuration not stated)
- Potency [1]: inactive
- Potency [2]: inactive
- Potency [3]: inactive

Compound: CC1(C)OC(=O)CC(O)C2(C)C1CC(=O)C1(C)C2C(O)CC2(C)C(c3ccoc3)OC(=O)C3OC321 (configuration not stated)
- Potency [1]: inactive
- Potency [2]: inactive
- Potency [3]: inactive

Compound: C/C=C1/C[N+](C)([O-])C2Cc3c([nH]c4ccccc34)C(=O)CC1C2C(=O)OC (configuration not stated)
- Potency [1]: inactive
- Potency [2]: inactive
- Potency [3]: inactive

Compound: C=C1C2CCC3CC2(CC(O)C2(O)C1CC(OC1OC(CO)C(O)C(O)C1O)C2(C)C)CC3(C)O (configuration not stated)
- Potency [1]: inactive
- Potency [2]: inactive
- Potency [3]: inactive

Compound: CC1(C)CC[C@]2(C(=O)O[C@@H]3O[C@H](CO)[C@@H](O)[C@H](O)[C@H]3O)CC[C@]3(C)C(=CCC4[C@@]5(C)C[C@H](O)[C@H](O[C@@H]6OC[C@@H](O)[C@H](O)[C@H]6O)[C@@](C)(CO)C5CC[C@]43C)C2C1 (some centres not stated)
- Potency [1]: inactive
- activity change, negative = viability loss [2]: 1.45% [at 9.23 µM]
- activity change, negative = cell killing [3]: 2.07% [at 9.23 µM]

Compound: COc1cc(C2Oc3c(OC)cc(/C=C/C(=O)OC4CC(O)(C(=O)O)CC(O)C4O)cc3C2CO)ccc1O (configuration not stated)
- Potency [1]: inactive
- Potency [2]: inactive
- Potency [3]: inactive

Compound: C[C@@H]1O[C@@H](OC2C(CO)OC(OCC3OC(OC(=O)[C@]45CCC(C)(C)CC4C4=CCC6[C@@]7(C)CC[C@@H](O)[C@](C)(C(=O)O)C7CC[C@@]6(C)[C@]4(C)CC5)C(O)C(O)C3O)C(O)C2O)[C@H](O)[C@H](O)[C@H]1O (some centres not stated)
- Potency [1]: inactive
- activity change, negative = viability loss [2]: 0.361% [at 9.23 µM]
- outcome [3]: inactive [at 9.23 µM]

Compound: CC1CCC2C(C)(C)C(O)C(O)CC2(C)C12Cc1c(O)cc(CO)c(C=O)c1O2 (configuration not stated)
- Potency [1]: inactive
- Potency [2]: inactive
- Potency [3]: inactive

Compound: COC(=O)C1=COC(O[C@@H]2O[C@H](CO)[C@@H](O)[C@H](O)[C@H]2O)/C(=C\COC(=O)/C=C/c2ccccc2)C1CC(=O)OCCc1ccc(O)cc1 (some centres not stated)
- Potency [1]: inactive
- Potency [2]: inactive
- Potency [3]: inactive

Compound: COc1ccc(/C=C/C(=O)N2CCCC2)cc1
- Potency [1]: inactive
- Potency [2]: inactive
- Potency [3]: inactive

Compound: CC1(C)CC[C@]2(C(=O)O)CC[C@]3(C)C(=CCC4[C@@]5(C)C[C@@H](O)[C@H](O)[C@](C)(CO)C5CC[C@]43C)[C@@H]2[C@@H]1O (some centres not stated)
- Potency [1]: inactive
- Potency [2]: inactive
- Potency [3]: inactive

Compound: C=C1C[C@@]2(O)O[C@@]3(C[C@H]2C(C)C)[C@@H](C)CC[C@@H]13
- Potency [1]: inactive
- Potency [2]: inactive
- Potency [3]: inactive

Compound: O=C(Nc1ccn(Cc2c(F)cccc2C(F)(F)F)n1)c1c(F)cccc1F
- Potency [1]: inactive
- activity change, negative = viability loss [2]: -7.96% [at 9.23 µM]
- activity change, negative = cell killing [3]: -25.3% [at 9.23 µM]

Compound: Cc1occc(=O)c1O[C@@H]1O[C@H](COC(=O)CC(C)(O)CC(=O)O)[C@@H](O)[C@H](O)[C@H]1O (some centres not stated)
- Potency [1]: inactive
- Potency [2]: inactive
- Potency [3]: inactive

Compound: CC1(C)C[C@H](O)C[C@@]2(C)[C@H]1[C@H](O)C=C1COC(=O)[C@@]12O
- Potency [1]: inactive
- Potency [2]: inactive
- Potency [3]: inactive
